Among the data in paper PMC6602471 are binding signal values, retold here.

In the assay the target is RUNX1 (Homo sapiens, UniProt Q01196 1-453). Description: custom PBM; custom protein-binding microarray; buffer, salt, pH and temperature not stated; high values mean tight binding. The conditions noted are these: dsDNA, one strand shown.
Sequence of RUNX1 (Q01196 whole entry): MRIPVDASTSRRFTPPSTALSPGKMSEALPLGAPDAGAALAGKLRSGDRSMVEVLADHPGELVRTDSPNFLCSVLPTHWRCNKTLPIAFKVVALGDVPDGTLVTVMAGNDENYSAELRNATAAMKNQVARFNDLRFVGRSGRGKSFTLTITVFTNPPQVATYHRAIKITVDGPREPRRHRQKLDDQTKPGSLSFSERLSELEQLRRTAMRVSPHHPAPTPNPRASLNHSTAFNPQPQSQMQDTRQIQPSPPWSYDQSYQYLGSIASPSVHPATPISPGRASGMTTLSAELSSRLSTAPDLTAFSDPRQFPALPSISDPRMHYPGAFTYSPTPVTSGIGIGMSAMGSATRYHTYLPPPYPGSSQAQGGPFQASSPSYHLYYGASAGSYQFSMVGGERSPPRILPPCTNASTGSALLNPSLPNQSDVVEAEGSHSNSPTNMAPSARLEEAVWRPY

Regarding “GCGCACATTTCCCCTAAATCATACACGCACACATACACATACACACATACACATACGCAC”, the binding signal was 10.9 log fluorescence intensity.
The figure for “GCGCACATTTCACGTAAATCATACACGCACACATACACATACACACATACACATACGCAC” is 10.9 log fluorescence intensity; for “GCGCACATTTCCAGTAAATCATACACGCACACATACACATACACACATACACATACGCAC” it is 10.9 log fluorescence intensity; for “GCATACGGCCGACGTCAGCCACATACGCACACATACACATACACACATACACATACGCAC” it is 11 log fluorescence intensity.
Turning to “CGCGCTCTCTGTGGTTGCGCACATACGCACACATACACATACACACATACACATACGCAC”, the binding signal is 11.4 log fluorescence intensity.
Take “CGCGCACTCTGTGGTTGCACACATACGCACACATACACATACACACATACACATACGCAC”: the binding signal is 11.6 log fluorescence intensity.
Consider “GCATACGTCTGACGTCAGCCACATACGCACACATACACATACACACATACACATACGCAC”, for which the binding signal was 11 log fluorescence intensity.
The figure for “GCGCACATTTCCCGTAAACCATACACGCACACATACACATACACACATACACATACGCAC” is 11 log fluorescence intensity.
The figure for “GCATACGGCTGACGGCAGCCACATACGCACACATACACATACACACATACACATACGCAC” is 10.9 log fluorescence intensity.
With “CGCGCAGTCTGTGGTTGCGCACATACGCACACATACACATACACACATACACATACGCAC”, the binding signal was 11.4 log fluorescence intensity.
Turning to “CGCGCACTCTGTGGTTGTGCACATACGCACACATACACATACACACATACACATACGCAC”, the binding signal is 11.3 log fluorescence intensity.
On to “CGCGCATTCTGTGGTTGCGCACATACGCACACATACACATACACACATACACATACGCAC”, for which the binding signal was 11.4 log fluorescence intensity.
“GCATACGGCTGACTTCAGCCACATACGCACACATACACATACACACATACACATACGCAC”: the binding signal was 10.9 log fluorescence intensity.
The figure for “GCGCACATTACCCGTAAATCATACACGCACACATACACATACACACATACACATACGCAC” is 10.9 log fluorescence intensity; for “GCATACGGCTGACGTCAGACACATACGCACACATACACATACACACATACACATACGCAC” it is 10.9 log fluorescence intensity.
As for “CGCGCACTCTGGGGTTGCGCACATACGCACACATACACATACACACATACACATACGCAC”, the binding signal was 10.9 log fluorescence intensity.
“GCATACGGCTGACGTCAGCTACATACGCACACATACACATACACACATACACATACGCAC”: the binding signal was 10.9 log fluorescence intensity.
Consider “GCGCACTTTTCCCGTAAATCATACACGCACACATACACATACACACATACACATACGCAC”, for which the binding signal was 11 log fluorescence intensity.
For the sequence “GCATACGGCTGACGTCAGCCACATACGCACACATACACATACACACATACACATACGCAC”, the binding signal is 11 log fluorescence intensity.
The value for “GCATACGGCTGACGTCATCCACATACGCACACATACACATACACACATACACATACGCAC” was 10.9 log fluorescence intensity; that for “CGCGCACTCTCTGGTTGCGCACATACGCACACATACACATACACACATACACATACGCAC” was 10.9 log fluorescence intensity.
For the sequence “GCATACGGCTGACGTCAACCACATACGCACACATACACATACACACATACACATACGCAC”, the binding signal was 11 log fluorescence intensity.
On to “GCGCACATTTCCGGTAAATCATACACGCACACATACACATACACACATACACATACGCAC”, for which the binding signal is 11 log fluorescence intensity.
Consider “CGCGCACTCTGTGGTTTCGCACATACGCACACATACACATACACACATACACATACGCAC”, for which the binding signal was 12.3 log fluorescence intensity.
For “GCATACGGCTGACGTCGGCCACATACGCACACATACACATACACACATACACATACGCAC”, the binding signal was 11 log fluorescence intensity.
For the sequence “GCGCACATTTCCCGTAAAGCATACACGCACACATACACATACACACATACACATACGCAC”, the binding signal is 11 log fluorescence intensity.
As for “CGCGCACTCTGTGGTTGAGCACATACGCACACATACACATACACACATACACATACGCAC”, the binding signal is 11.5 log fluorescence intensity.
For the sequence “CGCGCACTCTGCGGTTGCGCACATACGCACACATACACATACACACATACACATACGCAC”, the binding signal was 12.8 log fluorescence intensity.
Take “GCGCACATTTGCCGTAAATCATACACGCACACATACACATACACACATACACATACGCAC”: the binding signal is 10.9 log fluorescence intensity.
As for “GCGCACATTTCCCGTACATCATACACGCACACATACACATACACACATACACATACGCAC”, the binding signal was 11 log fluorescence intensity.
With “GCGCACATCTCCCGTAAATCATACACGCACACATACACATACACACATACACATACGCAC”, the binding signal is 10.9 log fluorescence intensity.
Consider “CGCGCACTTTGTGGTTGCGCACATACGCACACATACACATACACACATACACATACGCAC”, for which the binding signal was 11.6 log fluorescence intensity.
With “GCGCACATTTCCCGTCAATCATACACGCACACATACACATACACACATACACATACGCAC”, the binding signal is 11 log fluorescence intensity.
